High-throughput results as filed in PubChem BioAssay.
Compounds with a hit are over-represented: about 2.8% of the library has one in this group of screens.
PI5P4K alpha inh: inhibitors of human PI5P4K alpha | AID 652105 | P48426 | PI5P4Kalpha enzyme, ADP-Glo luminescence, 60 min; hits give low values | 330,000 tested, 1.2% active | max response, %; active = max response of -50% or lower; inconclusive = between -30% and -50%; inactive = -30% or higher; also: value at the top dose of about 77 µM; % is scaled to controls: 0 for no effect and ±100 for the full control effect
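qHTS, 1536-well: enzyme/substrate mix, compound by pin tool, 5 microM ATP final; RT 60 min; ADP-Glo reagents 1 (45 min) then 2 (30 min); luminescence.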
POLI inh: inhibitors of human DNA polymerase iota | Q9UNA4 | Pol iota fluorescent replication assay, 10 min | Potency, µM (doses to about 115 µM), inactives show top-dose activity, negative = inhibition, most hits filed as inhibitors | 390,000 tested, 1% active; also: potency is read from the fitted curve at half-maximal effect
Target sequence (Q9UNA4 whole entry, looked up): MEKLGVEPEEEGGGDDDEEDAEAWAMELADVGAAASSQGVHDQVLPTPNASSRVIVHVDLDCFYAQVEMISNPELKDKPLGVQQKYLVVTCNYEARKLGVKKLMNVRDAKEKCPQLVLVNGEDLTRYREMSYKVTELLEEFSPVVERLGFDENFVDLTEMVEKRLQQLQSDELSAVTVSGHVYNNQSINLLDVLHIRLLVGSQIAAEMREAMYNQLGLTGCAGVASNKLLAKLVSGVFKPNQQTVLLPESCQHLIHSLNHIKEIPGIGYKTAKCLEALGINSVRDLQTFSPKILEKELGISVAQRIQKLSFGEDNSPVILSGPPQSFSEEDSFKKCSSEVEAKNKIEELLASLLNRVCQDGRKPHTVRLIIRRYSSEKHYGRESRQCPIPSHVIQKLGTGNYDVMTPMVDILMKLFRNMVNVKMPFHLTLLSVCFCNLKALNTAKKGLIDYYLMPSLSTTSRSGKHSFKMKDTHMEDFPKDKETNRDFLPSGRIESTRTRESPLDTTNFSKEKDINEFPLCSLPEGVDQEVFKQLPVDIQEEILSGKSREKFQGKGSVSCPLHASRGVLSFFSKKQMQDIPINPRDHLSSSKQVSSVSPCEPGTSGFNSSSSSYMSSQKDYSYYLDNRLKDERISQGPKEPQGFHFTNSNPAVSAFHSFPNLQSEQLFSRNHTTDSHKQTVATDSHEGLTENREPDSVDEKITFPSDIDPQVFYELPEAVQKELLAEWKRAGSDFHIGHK
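Pol iota at 10 nM preincubated 15 min with compounds at room temperature; reaction started with fluorescent substrate, 50 nM final. Fluorescence read kinetically at 0 and 10 min; buffer-only wells as negative control.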
Pol eta inh: inhibitors of human DNA polymerase eta; Potency, µM (series often up to 114 µM), without a hit: top-dose activity change, negative = inhibition, actives largely listed as inhibitors; recombinant Pol eta, fluorescent DNA replication assay; Q9Y253; 390,000 tested, 1.2% active; also: potency is read from the fitted curve at half-maximal effect; % is scaled to controls: 0 for no effect and ±100 for the full control effect
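Fluorescent replication assay: 50 nM final substrate added after a 15 min room-temperature compound preincubation with 10 nM enzyme. Signal taken at 0 min and again at 10 min.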
Pol kappa inh: blocks human DNA polymerase kappa activity; Potency, µM (titrated, usually from 107 µM), for inactives: top-dose activity, negative = inhibition, actives largely listed as inhibitors; AID 588579; purified Pol kappa, fluorescent DNA synthesis assay, 10 min; 400,000 tested, 0.53% active; also: potency is read from the fitted curve at half-maximal effect; % is scaled to controls: 0 for no effect and ±100 for the full control effect
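10 nM Pol kappa preincubated 15 min at room temperature with compounds, then reaction started with substrate at 50 nM final. Fluorescence read kinetically at 0 and 10 min; buffer-only wells served as negative control.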
WRN helicase inh-1: WRN helicase (human) inhibition; Q14191; WRN helicase unwinding, fluorescent forked duplex, kinetic; Potency, µM (top dose mostly 114 µM), inactives show at the top dose activity change, negative = inhibition, usual class: inhibitors; 360,000 tested, 0.46% active; AID 651768; also: potency is read from the fitted curve at half-maximal effect; % is scaled to controls: 0 for no effect and ±100 for the full control effect; nearly all actives have a fitted effect of over 55% in size
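WRN at 20 nM final was preincubated with compound for 15 min at room temperature; reaction started with 100 nM forked duplex oligonucleotide carrying fluorophore and quencher plus 2 mM ATP (final). Unwinding followed kinetically by red fluorescence (ex 525/em 598 nm).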
Pol beta inh: blocks human DNA polymerase beta activity. Potency, µM (series often up to 114 µM), for the others: at the top dose activity change, negative = inhibition, actives largely listed as inhibitors. Pol beta primer extension/strand displacement, fluorescence kinetic. 340,000 tested, 1.3% active. P06746. AID 485314; also: potency is read from the fitted curve at half-maximal effect; % is scaled to controls: 0 for no effect and ±100 for the full control effect
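Curves were derived by four-parameter Hill fits of normalized qHTS data. The kinetic fluorescent primer-extension read was taken at 0 and 10 min after 50 nM substrate, following a 15 min room-temperature preincubation of 10 nM enzyme with compounds.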
WRN helicase inh-2: WRN helicase inhibition, cherry-pick retest; shares compounds with WRN helicase inh-1; WRN helicase DNA unwinding, fluorescence kinetic; Potency, µM (highest dose often 57.1 µM), inactives show top-dose activity, negative = inhibition, hits mostly inhibitors; 610 tested, 63% active; AID 720497; also: potency is read from the fitted curve at half-maximal effect; nearly all actives have a fitted effect of over 65% in size
TO DNA binding: DNA binding via thiazole orange displacement; thiazole orange DNA binding displacement, fluorescence; shares compounds with WRN helicase inh-1; 610 tested, 10% active; Potency, µM (top dose mostly 57.1 µM), inactives show top-dose activity change, negative = inhibition, usual class: inhibitors;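 also: drop in dye fluorescence marks compound binding to DNA; potency is read from the fitted curve at half-maximal effect; % is scaled to controls: 0 for no effect and ±100 for the full control effect; nearly all actives have a fitted effect of over 60% in size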
BLM helicase inh: BLM helicase inhibition, WRN selectivity check. shares compounds with WRN helicase inh-1. Recombinant BLM helicase DNA unwinding, red fluorescence. Potency, µM (titrated, usually from 57.1 µM), for inactives: at the top dose activity change, negative = inhibition, actives largely listed as inhibitors. 610 tested, 60% active; also: potency is read from the fitted curve at half-maximal effect; nearly all actives have a fitted effect of over 60% in size
Starred values were filed as active, the others as inactive; ? = inconclusive; / = no result given; [ ] = remark or other dose. Unless noted, calls follow the shape of the dose curve; as a rule, active = well fitted curve in the direction sought with a large enough effect; inconclusive = small, poorly fitted or top-dose-only effect, or another doubt; inactive = no such curve, though single readings can be large; an effect the other way counts as inactive or inconclusive.

SMILES	PI5P4K alpha inh	POLI inh	Pol eta inh	Pol kappa inh	WRN helicase inh-1	Pol beta inh	WRN helicase inh-2	TO DNA binding	BLM helicase inh
COc1cc(/C=N/Nc2nnc3c(n2)[nH]c2ccccc23)ccc1O	-2.2	39.8µM*	?	-5.9%	?	?	?	-13.6%	?
Cc1ccc(NS(=O)(=O)c2ccc(/C=C/C(=O)O)cc2)cc1Cl	-10.3	104.4%	-16.3%	-17.8%	-19.5%	-7.0%	/	/	/
CCOc1ccc(/C=C/C(=O)Nc2sc3c(c2C(=O)OC)C(C(=O)OC)CC3)cc1 (stereo unspecified)	/	?	50.1µM*	-7.8%	/	35.2%	-13.4%	-7.4%	?
COc1cccc(C(c2c(C)[nH]n(-c3ccccc3)c2=O)c2c(C)[nH]n(-c3ccccc3)c2=O)c1OC	1.0	1.26µM*	-5.6%	-27.6%	?	-26.4%	-10.8%	-9.6%	-11.5%
COc1ccc(NC(=O)Nc2cn(CC(C)C)c(=O)c3ccccc23)c(OC)c1	/	35.4%	-10.8%	-9.8%	/	26.7%	/	/	/
COc1ccc(/C=N/NC(=O)c2ccccc2OC)cc1COc1ccc(C)cc1	-4.5	13.6%	-8.8%	-11.1%	-26.4%	10.4%	/	/	/
COCCn1c(=O)sc2ccccc2c1=O	-29.6	89.0%	-2.4%	-7.8%	?	5.6%	5.8%	-4.3%	-10.9%
COc1c(-c2ccccc2)oc2c(ccc3occc32)c1=O	0.2	9.9%	1.7%	?	5.2%	/	/	/	/
CCCCNC(C(=O)Nc1ccc([N+](=O)[O-])cc1Br)c1ccccc1 (stereo unspecified)	-6.3	?	-20.6%	-6.9%	?	4.5%	0.5%	-8.2%	-10.8%
CCc1nnc(NS(=O)(=O)c2ccc(N/C=C\C(=O)c3cccc4ccccc34)cc2)s1	-24.5	-15.3%	44.7µM*	-7.1%	26.7µM*	-18.5%	24.1µM*	-20.6%	27.1µM*
Cc1cc(C)c(NC(=O)COc2ccc(-n3cnnn3)cc2)c(C)c1	-4.8	?	-13.1%	-2.9%	-15.4%	-27.9%	/	/	/
Cc1c(O)ccc(/C=N/Nc2nc(-c3cccnc3)nc3ccccc23)c1O	?	-16.6%	?	?	?	3.4%	?	27.1µM*	?
O=C(NNS(=O)(=O)c1ccc([N+](=O)[O-])cc1)c1ccc([N+](=O)[O-])cc1	12.7	18.1%	0.3%	-11.4%	-2.9%[57.1 µM]	25.8%	/	/	/
CN(C)c1ccc(C=Cc2nccc3ccccc23)cc1	3.1	/	/	/	79.4µM*	/	?	220.6%	?
COc1ccc(-c2csc3nc(-c4ccc(C)cc4)oc(=O)c23)cc1OC	-0.1	?	?	4.4%	?	?	12.1µM*	85.2%	1.92µM*
CCC(CC)C1=NN2C(=N)/C(=C/c3ccc(OC(=O)c4ccco4)cc3)C(=O)N=C2S1	-18.1	?	-6.2%	-6.1%	-16.9%	16.4%	/	/	/
C=CS(=O)(=O)c1sc(Cl)c(N2CCOCC2)c1[N+](=O)[O-]	-104.6*	?	?	-31.1%	31.6µM*	-28.9%	13.6µM*	-24.6%	3.41µM*
Cc1ccc(NC(=O)N/C=C/c2ccco2)cc1	/	20µM*	50.1µM*	50.1µM*	?	22.4µM*	-22.8%	-28.1%	13.6µM*
COc1cc(C(=O)OCC(=O)NCc2ccco2)cc(OC)c1OC	-19.4	?	?	-15.3%	-11.7%	?	/	/	/
Cc1ccc(S(=O)(=O)Oc2ccc(/C=C3\N=C(c4cccc(C)c4)OC3=O)cc2)cc1	2.1	37.7%	-15.2%	-8.0%	-10.7%	?	/	/	/
N#CC1=C2SCN(Cc3ccco3)CN2C(=O)CC1c1ccccc1F (stereo unspecified)	/	5.9%	-5.0%	0.9%	-6.1%	-3.3%	/	/	/
COc1ccc(C(=S)N2CCN(c3ccccc3C)CC2)cc1OC	-10.3	71.4%	-25.4%	-9.7%	-16.7%	/	/	/	/
CCCNC(=O)c1cc(C2CCCCN2C(=O)c2ccc(OC)cc2)on1 (stereo unspecified)	-0.1	/	/	/	13.8%	/	/	/	/
COc1ccc(Cl)cc1N(C)c1nc(N2CCN(S(=O)(=O)c3ccc(C)cc3)CC2)c2ccccc2n1	/	13.5%	/	16.6%	/	/	/	/	/
COc1ccc(S(=O)(=O)N(CC(=O)N(C)Cc2ccccc2)c2ccc(Cl)cc2)cc1	/	14.1%	-23.6%	6.0%	/	13.0%	/	/	/
SMILES	PI5P4K alpha inh	POLI inh	Pol eta inh	Pol kappa inh	WRN helicase inh-1	Pol beta inh	WRN helicase inh-2	TO DNA binding	BLM helicase inh
Cc1ccc(-c2nn(C)c(=O)c3ccccc23)cc1S(=O)(=O)NCCN1CCOCC1	-14.4	?	?	-4.2%	-15.0%	2.8%	/	/	/
COc1cc(C2NC(=O)CCC2[N+](=O)[O-])cc(OC)c1OC (stereo unspecified)	-9.1	-10.1%	-11.7%	5.4%	2.4%	-18.2%	/	/	/
CC[C@H](C)[C@H](NC(=O)[C@H](Cc1ccc(O)cc1)NC(=O)[C@@H]1CCCN1C(=O)[C@@H](N)CCCN=C(N)N)C(=O)N[C@@H](CC(C)C)C(=O)O	/	/	/	16.7%[60.1 µM]	/	/	/	/	/
O=C(COC(=O)/C=C/c1cccc(Br)c1)NCc1ccco1	3.9	-1.9%	-4.9%	-3.8%	-0.9%	/	/	/	/
CC1=C(SCc2ccccc2)C(=O)c2ccccc2C1=O	?	3.16µM*	31.6µM*	-10.9%	?	/	?	?	24.1µM*
Cc1ccc(OCCC(=O)Nc2cc(S(=O)(=O)N3CCOCC3)ccc2N2CCCC2)cc1	0.1	4.5%	-22.2%	1.1%	3.4%	/	/	/	/
Cc1ccccc1NNC(N)=S	-26.0	72.1%	-19.1%	6.3%	-12.1%	40.2%	/	/	/
Cc1nn(CCc2nc(-c3ccco3)cs2)c2[nH]c(=O)cc(C(F)(F)F)c12	/	12.6µM*	31.6µM*	35.5µM*	35.5µM*	22.4µM*	?	-13.6%	21.5µM*
COC(=O)c1c(NC(=O)CCCOc2ccc(C)cc2)sc2c1C(C(=O)OC)CC2 (stereo unspecified)	/	?	-7.6%	?	/	-24.9%	-23.2%	24.1µM*	?
COC(=O)c1c(NC(=O)CCCOc2cccc(C)c2)sc2c1C(C(=O)OC)CC2 (stereo unspecified)	/	?	-9.4%	-23.2%	/	-0.3%	-13.6%	-23.2%	?
